Screens deposited in PubChem by National Center for Advancing Translational Sciences (NCATS).
HEK293 tox – HEK 293 cell cytotoxicity; HEK 293 viability, ATP luminescence (CellTiter-Glo), 48-72 h; Potency, µM (doses to about 115 µM), hits mostly inhibitors; 94,000 compounds, 6.6% hits; AID 1345083; note: nearly all actives have a fitted effect of over 60% in size
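Pintool-delivered compounds were incubated with HEK 293 cells (250 cells/well) at 37 degree Celsius for 48 or 72 hr. ATP-dependent luminescence (CellTiter-Glo) then reported remaining viable cells.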
FLuc inh – Photinus pyralis luciferase inhibition | P08659 | purified P. pyralis luciferase, luminescence, biochemical | Potency, µM (highest dose often 115 µM), actives largely listed as inhibitors | 76,000 compounds, 2.5% hits | AID 1347043; note: nearly all actives have a fitted effect of over 65% in size
Target sequence (P08659 whole entry, looked up): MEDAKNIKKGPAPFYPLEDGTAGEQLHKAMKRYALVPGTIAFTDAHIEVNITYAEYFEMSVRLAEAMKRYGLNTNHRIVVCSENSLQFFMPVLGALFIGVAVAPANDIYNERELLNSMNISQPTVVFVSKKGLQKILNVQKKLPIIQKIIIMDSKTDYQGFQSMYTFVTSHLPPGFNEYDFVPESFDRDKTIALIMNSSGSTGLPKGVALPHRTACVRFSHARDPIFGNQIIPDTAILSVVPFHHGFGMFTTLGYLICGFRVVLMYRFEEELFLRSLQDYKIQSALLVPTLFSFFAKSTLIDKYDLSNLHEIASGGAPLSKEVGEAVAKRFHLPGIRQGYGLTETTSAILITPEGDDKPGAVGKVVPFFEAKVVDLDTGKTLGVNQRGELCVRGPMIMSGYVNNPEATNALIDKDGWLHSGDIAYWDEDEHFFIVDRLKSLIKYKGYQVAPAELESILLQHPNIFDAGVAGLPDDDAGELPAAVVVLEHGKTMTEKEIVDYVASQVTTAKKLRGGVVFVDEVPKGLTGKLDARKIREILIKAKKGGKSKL
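Purified P. pyralis luciferase (10nM final) in 50mM Tris acetate pH 7.5, 10mM Mg acetate, 0.01% Tween-20, 0.05% BSA with 10uM D-luciferin and 10uM ATP. Compounds titrated qHTS. Luminescence imaged on CCD.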
hNpr1 antagonist – blocks ANP-stimulated signaling of human Npr1 receptor | P16066 | HEK293 hNpr1 GloSensor cGMP, ANP-stimulated luminescence | 76,000 compounds, 1.6% hits | Potency, µM (highest dose often 46.3 µM), most hits filed as inhibitors | AID 1347048; calls by dose curve; note: nearly all actives have a fitted effect of over 60% in size
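HEK293 cells stably expressing human Npr1 and cGMP GloSensor pGS-40F, loaded 2 h with 2% GloSensor reagent, given compound 30 min at room temperature. Luminescence read before and 20 min after 0.1 nM hNppA.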
NIH3T3 tox – kills NIH 3T3 cells. NIH 3T3 viability, CellTiter-Glo ATP luminescence, 48-72 h. Potency, µM (top dose mostly 96.7 µM), actives largely listed as inhibitors. 94,000 compounds, 4.3% hits. AID 1345082; note: nearly all actives have a fitted effect of over 55% in size
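Viability of NIH 3T3 cells after 48 or 72 hr compound treatment at 37 °C was assessed by CellTiter-Glo, with luminescence imaged following a 10 min room-temperature step.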
Of the large screens only hits and unclear results are named; the others gave an inactive call; ! = a repeat was not active. Sampled rows, rich in hits. Any-hit rate of the full collection: about 11%. Unless noted, calls come from the whole dose curve; as a rule, active = well fitted curve in the direction sought with a large enough effect; inconclusive = small, poorly fitted or top-dose-only effect, or another doubt; inactive = no such curve, though single readings can be large; an effect the other way counts as inactive or inconclusive.

CSc1ccc(-c2cccc(CN3CCC(NC(=O)C4CC4)CC3)c2)cc1	none (no result: FLuc inh, hNpr1 antagonist)
Cc1cc(NC(=O)CN2C(=O)NC3(CCCCC3)C2=O)ccc1Br	HEK293 tox inconclusive, NIH3T3 tox inconclusive
Cc1nc(CN2CC3(CCN(C)C3)c3cc(C(=O)NCCc4ccccc4)ccc32)cs1 (stereo not given)	HEK293 tox 79.4µM, NIH3T3 tox inconclusive
CN(Cc1ccc(-c2ccccc2)cc1)Cc1ccc(N(C)C)cc1	HEK293 tox inconclusive
COc1ccc(C(=O)N2CCC(C(=O)N3CCC(c4ccccc4)CC3)CC2)cc1	none (no result: FLuc inh, hNpr1 antagonist)
O=C(NCc1cccc(Cl)c1)[C@@H]1CCCN1c1nccc(Nc2ccccc2Cl)n1	HEK293 tox 35.5µM, NIH3T3 tox inconclusive (no result: FLuc inh, hNpr1 antagonist)
CC1(COc2ccccc2)COc2ccc(C(=O)N3CCN(c4ccccn4)CC3)cc2N1 (stereo not given)	HEK293 tox inconclusive, NIH3T3 tox inconclusive
COc1ccccc1C(=O)N1CCCN(c2ccnc3ccnn23)CC1	none (no result: FLuc inh, hNpr1 antagonist)
C#CCNC(=O)C1CCCN1C(=O)c1cccc(-c2cccnc2)c1 (stereo not given)	none (no result: FLuc inh, hNpr1 antagonist)
CCOC(=O)CN1C(=O)CN(C(=O)Cc2ccccc2)CCC(OC)c2ccccc21 (stereo not given)	NIH3T3 tox inconclusive (no result: FLuc inh, hNpr1 antagonist)
O=C1CC2(CCN(Cc3cccnc3)CC2)Oc2cc(Cl)ccc21	HEK293 tox inconclusive, FLuc inh 25.1µM, NIH3T3 tox inconclusive
COCC(=O)N1CCC(c2noc(COc3ccc(F)cc3)n2)CC1	none (no result: FLuc inh, hNpr1 antagonist)
COCCNC(=O)C1CCN(C(=O)c2ccc(-c3ccccc3OC)cc2)CC1	none (no result: FLuc inh, hNpr1 antagonist)
Cc1ccc(NC(=O)CCC2CCN(C(=O)c3ccccc3)CC2)cc1F	HEK293 tox 28.2µM, FLuc inh inconclusive, NIH3T3 tox inconclusive
Cc1ccc(-n2nc(C)c([C@@H]3C=C[C@@H](NC(=O)NC4CCCCC4)C3)c2C)cc1Cl	HEK293 tox inconclusive, FLuc inh 8.9µM, NIH3T3 tox inconclusive
COc1ccccc1-c1cn2c(n1)CO[C@@H](CNC(=O)NC(C)C)C2	none
COc1ccc(C(=O)Nc2ccc3c(c2)CN(Cc2ccc(OC)cc2OC)C(=O)CO3)cc1	HEK293 tox inconclusive, FLuc inh inconclusive, NIH3T3 tox inconclusive
COc1ccc(CNC(=O)C[C@@H]2CCNC[C@@H]2Cc2cc(CN3CCOCC3)on2)cc1	none
COc1ccc(-c2cn3c(n2)CO[C@@H](CNCc2ccc(Cl)cc2)C3)cc1	HEK293 tox 89µM, FLuc inh 63µM, hNpr1 antagonist inconclusive, NIH3T3 tox 100µM
COc1ccc2nc([C@H]3CCN(Cc4ccccc4)C3)[nH]c2c1	HEK293 tox inconclusive, FLuc inh 22µM, NIH3T3 tox inconclusive
COc1ccc(Nc2ccnc(N3CCCC(C(=O)N4CCOCC4)C3)n2)cc1 (stereo not given)	HEK293 tox inconclusive (no result: FLuc inh, hNpr1 antagonist)
COCCCNC(=O)C1CCN(C(=O)c2nnn3c2COC(c2ccc(C)cc2)C3)CC1 (stereo not given)	FLuc inh 40µM
Cn1cc(CNc2ccc(-c3nc(-c4cccc(C(F)(F)F)c4)no3)cn2)cn1	HEK293 tox 25.1µM, hNpr1 antagonist inconclusive, NIH3T3 tox inconclusive
Cc1ccc(-c2cn3c(n2)CO[C@@H](CNC(=O)c2ccc(Cl)cc2)C3)cc1	HEK293 tox inconclusive, FLuc inh 39.8µM, hNpr1 antagonist inconclusive, NIH3T3 tox inconclusive
CC(C)(C)c1ccc(C(=O)Nc2ccc(C(O)[C@H]3COCC(=O)N3Cc3ccccn3)cc2)cc1 (stereo not given in full)	HEK293 tox inconclusive, FLuc inh 16µM, NIH3T3 tox inconclusive
COc1cccc(CC(=O)N2CCC(Cc3nc(-c4ccncc4)n[nH]3)C2)c1 (stereo not given)	HEK293 tox 12.6µM, NIH3T3 tox inconclusive
CN(Cc1ccccc1)Cc1cn([C@H]2CO[C@H]3[C@@H]2OC[C@@H]3NCc2ccccc2)nn1	HEK293 tox inconclusive, NIH3T3 tox inconclusive
COc1ccc(-c2cc(N3CCN(C(=O)Cc4ccc(F)cc4)CC3)n[nH]2)cc1	none
O=C(Cc1c[nH]c2ncc(-c3cccc(OC(F)(F)F)c3)cc12)NCc1cccnc1	HEK293 tox 71µM, FLuc inh inconclusive, hNpr1 antagonist inconclusive, NIH3T3 tox 45µM
CCOC(=O)C1CCN(C(=O)c2nc3sccn3c2-c2ccc(C(F)(F)F)cc2)CC1	NIH3T3 tox inconclusive (no result: FLuc inh, hNpr1 antagonist)
CC(=O)NC1CCN(c2ccc3nnc(-c4ccccc4)n3n2)C1 (stereo not given)	none (no result: FLuc inh, hNpr1 antagonist)
COc1ccc(-c2noc(Nc3cc(C)ccc3OC)n2)cc1	HEK293 tox inconclusive, FLuc inh 18µM, NIH3T3 tox inconclusive
O=c1cc(-c2cccnc2)oc2c(-c3ccccc3Oc3ccccc3)nccc12	HEK293 tox 100µM, NIH3T3 tox inconclusive
Cc1ccc(C(=O)N2CCCC(n3cc(-c4nc(C(C)C)no4)nn3)C2)s1 (stereo not given)	none
COc1cccc(C(O)c2nc(C(=O)NCc3ccco3)c(C)o2)c1 (stereo not given)	NIH3T3 tox inconclusive
C=CCNC(=O)[C@@H]1Cc2cn(Cc3cccnc3)c3cccc(c23)[C@H](CC(C)C)N1	HEK293 tox 50µM, NIH3T3 tox inconclusive
Cc1ccc(CN2CCCn3nc(C)c(-c4ccccc4-c4ccccc4)c32)o1	HEK293 tox inconclusive, hNpr1 antagonist inconclusive, NIH3T3 tox 44.7µM
COCCCNC(=O)C1CCc2nnc(C3CC3)n21 (stereo not given)	none (no result: FLuc inh, hNpr1 antagonist)
CN1C[C@@H](NC(=O)c2ccc(C#N)cc2)C[C@H]1c1nc(-c2cncnc2)no1	HEK293 tox inconclusive, FLuc inh 45µM
COCCC(=O)N1CC(Oc2ccc(-c3noc(-c4ccccc4)n3)cc2)C1	HEK293 tox 22µM, FLuc inh 13µM, hNpr1 antagonist 20µM, NIH3T3 tox inconclusive
Clc1cccc(-c2noc(-c3ccc(NCC4COCCO4)nc3)n2)c1 (stereo not given)	FLuc inh 1µM, hNpr1 antagonist inconclusive
CCCNc1cc(N2CCC(CCC(=O)NCC3CC3)CC2)ncn1	none
O=C(NCCCc1ccccc1)c1n[nH]c2c1CN(C(=O)c1ccc(F)c(F)c1)CC2	HEK293 tox inconclusive, NIH3T3 tox 35µM (no result: FLuc inh, hNpr1 antagonist)
CC1=C[C@@H](CN2CCN(CCO)CC2)[C@H](C(C)C)C[C@H]1Cc1nnc(-c2ccccc2F)o1	HEK293 tox inconclusive, NIH3T3 tox inconclusive
COc1ccc(C(=O)NC2CCCN(c3ccc4nnc(C5CC5)n4n3)C2)cc1 (stereo not given)	none (no result: FLuc inh, hNpr1 antagonist)
c1cnc2nc(C3CCN(CC4CCCCC4)C3)[nH]c2c1 (stereo not given)	HEK293 tox inconclusive, FLuc inh 20µM
COc1cccc(CN2CCc3c(cc(C(=O)NCc4ccccn4)n3C)C2)c1	HEK293 tox inconclusive, NIH3T3 tox inconclusive
O=C(c1cccc(Cl)c1)N1CCC(C(=O)N2CCC(c3nc4ncccc4[nH]3)C2)CC1 (stereo not given)	none (no result: FLuc inh, hNpr1 antagonist)
O=C(Nc1ccc(-c2cccc(F)c2)cc1)C1CCCN1Cc1ccc(CO)o1 (stereo not given)	HEK293 tox 35µM, FLuc inh inconclusive, NIH3T3 tox inconclusive
CN(C)C(=O)c1c[nH]c2cccnc12	none (no result: FLuc inh, hNpr1 antagonist)
O=C(c1ccccc1)N1Cc2[nH]cnc2C[C@H]1c1nc(-c2ccc(Cl)cc2)no1	HEK293 tox inconclusive, NIH3T3 tox inconclusive
